Rows were chosen to be rich in hits. Some 1.3% of all compounds tested hit in one or more screens of this group.
AmpC detergent: blocks E. coli AmpC beta-lactamase in detergent assay; P00811; AmpC hydrolysis of nitrocefin, absorbance 480 nm, 0.01% Triton; Potency, µM (titrated, usually from 114 µM), hits mostly inhibitors; 0.041% of 370,000 active; further: nearly all actives have a fitted effect of over 25% in size
Target sequence (P00811 whole entry, looked up): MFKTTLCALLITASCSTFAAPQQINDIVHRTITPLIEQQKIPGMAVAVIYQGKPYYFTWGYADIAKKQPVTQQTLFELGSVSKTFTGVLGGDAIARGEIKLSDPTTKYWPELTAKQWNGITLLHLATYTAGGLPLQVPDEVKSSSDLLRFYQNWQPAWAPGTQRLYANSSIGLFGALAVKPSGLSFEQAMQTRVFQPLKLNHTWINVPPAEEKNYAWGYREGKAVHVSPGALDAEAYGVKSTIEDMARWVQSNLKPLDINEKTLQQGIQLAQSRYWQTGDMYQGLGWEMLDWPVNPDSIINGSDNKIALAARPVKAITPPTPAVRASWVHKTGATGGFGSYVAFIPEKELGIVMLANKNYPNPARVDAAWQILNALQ
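20 mM phosphate pH 7.0 + 0.01% (detergent screen) or 0.0001% Triton X-100; 5.3 nM AmpC reagent; cpd preinc 15 min RT; nitrocefin (800 uM stock) to start; A480 q20 s × 4 min; Activity was normalised to no-enzyme and no-compound control wells.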
Vaccinia Venus: inhibitors of vaccinia virus (Venus reporter) | Vaccinia virus Venus reporter expression, fluorescence | Potency, µM (series often up to 36.5 µM), most hits filed as inhibitors | 0.46% of 330,000 active; calls by dose curve; tested in A549 cells; further: nearly all actives have a fitted effect of over 30% in size
AmpC inh no detg: inhibitors of E. coli AmpC beta-lactamase without detergent. P00811. AmpC nitrocefin hydrolysis, absorbance 480 nm, 0.0001% Triton. Potency, µM (doses to about 57.1 µM), most hits filed as inhibitors. 0.52% of 330,000 active. AID 485341; further: nearly all actives have a fitted effect of over 20% in size
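20 mM phosphate pH 7.0 + 0.01% (detergent screen) or 0.0001% Triton X-100; 5.3 nM AmpC reagent; cpd preinc 15 min RT; nitrocefin (800 uM stock) to start; A480 q20 s × 4 min; Activity was normalised to no-enzyme and no-compound control wells.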
SARS PLP yeast: inhibitors of SARS-CoV papain-like protease in yeast; 0.19% of 330,000 active; Potency, µM (titrated, usually from 32.9 µM), most hits filed as activators; S. cerevisiae expressing SARS-CoV PLpro, growth rescue; AID 485353; calls by dose curve; further: nearly all actives have a fitted effect of over 55% in size
AMA1 RON2 block: disrupts binding of P. falciparum AMA1 to RON2 | AlphaScreen AMA1-biotinylated RON2 peptide binding | Potency, µM (doses to about 58.2 µM), most hits filed as inhibitors | 0.2% of 360,000 active | AID 720542; further: nearly all actives have a fitted effect of over 45% in size
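AMA1 (3D7) with his tag at 25 nM final met compounds first, then biotinylated RON2 peptide at 25 nM; detection used donor plus acceptor beads, 10 µg/mL apiece, read by AlphaScreen after 30 min at room temperature.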
VACV mCherry inh: vaccinia inhibition (mCherry reporter). Vaccinia virus mCherry reporter infection, fluorescence. Potency, µM (top dose mostly 36.5 µM), hits mostly inhibitors. 0.63% of 310,000 active; calls by dose curve; tested in A549 cells; further: nearly all actives have a fitted effect of over 35% in size
Hits are given with their value; . = inactive; ? = inconclusive; / = no result given; ! = repeats disagree. Unless noted, the call rests on the fitted dose curve; in most records, active means well fitted curve in the direction sought with a large enough effect; inconclusive means small, poorly fitted or top-dose-only effect, or another doubt; inactive means no such curve, though single readings can be large; an effect the other way counts as inactive or inconclusive.

SMILES	AmpC detergent	Vaccinia Venus	AmpC inh no detg	SARS PLP yeast	AMA1 RON2 block	VACV mCherry inh
Cc1nc(NC(=O)c2ccccc2)sc1-c1csc(Nc2ccc(Cl)cc2)n1	?	/	.	.	/	/
C=CCC[C@H](Cc1ccc(F)cc1)C(=O)OC[C@@H](NC(=O)[C@@H](CC=C)CC(=O)N(CCO)Cc1ccccc1)C(C)(C)C	/	13µM	.	.	.	?
CCCCOc1ccc(CSCCNC(=S)Nc2ccccc2)cc1	.	.	.	.	.	.
C=CCC[C@H](Cc1ccc(F)cc1)C(=O)OC[C@@H](Cc1c[nH]c2ccccc12)NC(=O)[C@H](CC=C)CC(=O)NCCO	/	?	.	.	.	?
CC(=O)Oc1ccccc1C(=O)C=Cc1cccc([N+](=O)[O-])c1	/	?	/	/	.	14µM
COc1cc(=O)n2c(c1C(=O)NC(C)c1ccco1)CCN(Cc1ccccc1C(F)(F)F)CC2 (stereo not given)	/	.	/	/	/	.
Cc1cnc(SCC2CCCO2)nc1C1CCCN(Cc2nc(-c3ccccc3)cs2)C1 (stereo not given)	/	.	/	/	/	.
COc1cc(/C=C2\C(=O)N(c3ccc(NC(C)=O)cc3)N=C2c2ccccc2)ccc1O	?	/	.	.	.	/
COc1cccc(C(=O)Nc2cccc(C(=O)NC3=NN(c4c(Cl)cc(Cl)cc4Cl)C(=O)C3)c2)c1	.	/	17.8µM	.	.	/
CC(c1ccon1)N(C)C(=O)c1cnn(-c2ncc3c(n2)-c2ccccc2CC3)c1C1CC1 (stereo not given)	/	.	/	/	/	.
C=CCn1nc([N+](=O)[O-])nc1Sc1cccc2cccnc12	.	8.91µM	.	.	.	7.94µM
CCN1CCCC1CNC(=O)c1cnn(-c2nccc(-c3cc(OC)ccc3OC)n2)c1C (stereo not given)	/	.	/	/	/	.
CCOc1cc(/C=C2\C(=O)N(c3nc(-c4ccc(Br)cc4)cs3)N=C2c2ccccc2)ccc1O	.	.	15.8µM	.	.	.
CCn1c(-c2ccccc2F)nc2cc(NC(C)=O)cc(C(=O)N3CCCC3c3nccs3)c21 (stereo not given)	/	.	/	/	/	.
COc1cccc(CN2CCC(n3cc(C(=O)NC4CCCC4)nn3)CC2)c1O	/	.	/	/	/	.
COc1ccc(-n2c(C)cc(/C=N/Nc3nnc(C)n3N)c2C)cc1	?	?	.	.	.	11µM
COc1ccccc1-c1ccnc(-n2ncc(C(=O)N[C@H]3CCCCNC3=O)c2C2CC2)n1	/	.	/	/	/	.
COC(=O)C1CCN(C2=C(NS(=O)(=O)c3ccc(Cl)cc3)C(=O)c3ccccc3C2=O)CC1	.	.	.	.	20µM	?
CCc1ccc(S(=O)(=O)/N=C2\C=CC(=O)c3ccccc32)cc1	.	/	16µM	.	/	/
O=C(CS(=O)(=O)c1ccc(F)cc1)Nc1nnc(-c2cccs2)o1	?	.	?	.	.	.
Cc1ccc(/C=[N+](\[O-])c2ccc(N(C)C)cc2)c2nsnc12	.	.	.	.	25.1µM	.
Nc1c(N(CCC2=CCCCC2)C(=O)CCCOc2ccccc2)c(=O)[nH]c(=O)n1Cc1ccccc1	?	?	14µM	.	.	.
Cn1c2ccsc2c2cnn(Cc3ccc(F)cc3)c(=O)c21	?	/	.	.	/	/
COc1cc(-c2ccc(Nc3ccccc3C(=O)O)c(OC)c2)ccc1Nc1ccccc1C(=O)O	.	.	.	.	18µM	.
CC(=NNc1nc2ccccc2o1)c1ncccn1	/	?	/	/	.	0.71µM
SMILES	AmpC detergent	Vaccinia Venus	AmpC inh no detg	SARS PLP yeast	AMA1 RON2 block	VACV mCherry inh
C/C(CCC12CC3CC(CC(C3)C1)C2)=N\NC(N)=S	.	?	.	?	.	11µM
O=C(NCC1CCC2(CCN(Cc3c[nH]c4ccccc34)CC2)O1)C1CCOCC1 (stereo not given)	/	.	/	/	/	.
C=CCC[C@H](Cc1ccc(F)cc1)C(=O)OC[C@@H](Cc1c[nH]c2ccccc12)NC(=O)[C@H](CC=C)CC(=O)N(CCO)Cc1ccccc1	/	10µM	.	.	.	?
CCCCN(C(=O)c1ccc(C)c(S(=O)(=O)N2CCOCC2)c1)c1c(N)n(CCCC)c(=O)[nH]c1=O	?	.	.	.	.	.
Nc1nc(SCC(=O)NCCc2ccccc2)[nH]c(=O)c1-c1ccccc1	.	/	.	.	/	/
COC(=O)/C=c1/sc2nc3ccccc3n2c1=O	44.7µM	.	.	.	.	.
CCN1/C(=C\C=C\C2=[N+](CC)c3ccccc3C2(C)C)C(C)(C)c2ccccc21	.	/	.	.	14µM	/
Cc1ccc(-c2cn(S(=O)(=O)c3cccc4nsnc34)nc2N)cc1	.	.	/	/	.	/
CCCS(=O)(=O)NCc1c(C)ncc2c1CCN(C(=O)/C=C/c1ccc(F)cc1F)C2	/	.	/	/	/	.
O=c1[nH]c(=O)n(C2CC(O)C(CO)O2)cc1I (stereo not given)	/	?	/	/	.	5µM
CC1=CCC2C(=O)N(c3ccccc3OC(=O)c3ccccc3F)C(=O)C2C1 (stereo not given)	.	.	10µM	.	.	.
CCN(CC)C(=O)[C@H]1CC(CC(=O)NC/C=C(\C)CCC=C(C)C)C(=O)N2CCc3c([nH]c4ccc(OC)cc34)[C@]12C (stereo not given in full)	/	?	.	.	?	13µM
Cc1ccc(-c2nc(SCC(=O)N3CCc4ccccc43)c3c(=O)n(C)c(=O)n(C)c3n2)cc1	.	.	/	/	/	.
O=C(c1ccccc1)c1ccc(N2CCN(C(=O)c3cccc(F)c3F)CC2)c(F)c1	.	/	.	6.3µM	.	/
CCOc1ccc(/C=C/C(=O)Oc2ccccc2)cc1	.	.	.	.	.	.
N=C(N)S/C=C\C(=O)O	/	.	/	/	/	.
Cc1ccc(C(=O)Nc2cccc(-c3nc(CNC(=O)[C@@H]4C[C@@H](C)NC(=S)N4)c(C)o3)c2)s1	/	.	/	/	/	.
COc1ccccc1C1CN(CCNC(=O)c2ccc3c(c2)OCCO3)Cc2ccccc2O1 (stereo not given)	/	.	/	/	/	.
COC(COC(N)=O)C1=C(N2CC2)C(=O)C(C)=C(N2CC2)C1=O (stereo not given)	/	2.8µM	/	/	.	?
COc1cc(OC)cc(-c2nnc(NC(=O)CCS(=O)(=O)c3ccc(F)cc3)o2)c1	.	7.9µM	.	.	.	5.6µM
CC(=O)N1CCC[C@H]1C(=O)N1CCc2c(cnc(C)c2CNC(=O)/C=C/c2cccs2)C1	/	.	/	/	/	.
CC1(C(=O)Nc2ccc3[nH]ncc3c2)CCN1C(=O)C1(c2ccccc2)CC1 (stereo not given)	/	.	/	/	.	.
Cc1ccc(CN2[C@H](C)[C@H](c3ccccc3)OCCS2(=O)=O)cc1	/	.	/	/	/	.
CNC(=S)NN=C(C)c1ccc(OC)cc1O	/	?	/	/	.	5µM

Screening data as filed in PubChem.
